SW480 rereplic: inducers of DNA re-replication in SW480 colon cancer cells; SW480 DNA re-replication, Hoechst DNA content imaging, 48 h; Potency, µM (top dose mostly 46.1 µM), inactives show top-dose re-replication activation, actives largely listed as activators; 340,000 compounds, 1.8% hits; AID 624297; further: % of control where 0% means no effect; nearly all actives have a fitted effect of over 55% in size
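Image-based read-out: total Hoechst fluorescence of nuclei (405 nm excitation, 500-530 nm emission), with hits raising the fraction of high-intensity nuclei. SW480 colon cells incubated 48 hr with compounds at 37 C.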
p53 reactivator: restores transcriptional activity of mutant p53; H1299 p53-A138V BP100-luciferase reporter, luminescence, 24 h; Potency, µM (highest dose often 92.2 µM), for the others: top-dose activity change, positive = activation, most hits filed as activators; 320,000 compounds, 0.063% hits; further: % of control where 0% means no effect; nearly all actives have a fitted effect of over 45% in size
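H1299 (p53-null), stable ts p53-A138V + BP100-Luc; 1000 cells/well, Opti-MEM/10% FBS; cpd 4 pt, 1:5; 24 h, 37 deg C, 5% CO2; detection reagent 10 min RT; luminescence.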
AT treatment: potential ataxia-telangiectasia treatment; F2112 A-T fibroblasts, KAP-1 phosphorylation AlphaLISA; neocarzinostatin DNA damage 30 min before lysis; Potency, µM (doses to about 57.5 µM), inactives show top-dose activation, usual class: activators; 320,000 compounds, 0.19% hits; AID 485349; further: % of control where 0% means no effect; nearly all actives have a fitted effect of over 45% in size
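ATM-like activity read as KAP-1 phosphorylation via AlphaLISA donor/acceptor antibody pairs after lysis and 6 hr at 25C. Cells were ATM-null patient fibroblasts (F2112, hTERT), dosed 60 min, then exposed to the DSB inducer NCS for 30 min.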
MCF10A rereplic: DNA re-replication induction in MCF 10a cells; MCF 10A DNA re-replication, Hoechst nuclear intensity, 48 h; Potency, µM (doses to about 46.1 µM), for inactives: top-dose activity, positive = re-replication, most hits filed as activators; 350,000 compounds, 2.9% hits; further: % of control where 0% means no effect; nearly all actives have a fitted effect of over 50% in size
ELG1 repair inh: ELG1-dependent DNA repair inhibition; 330,000 compounds, 2.3% hits; AID 504467; Potency, µM (doses to about 46.1 µM), inactives show at the top dose activity change, negative = inhibition, actives largely listed as inhibitors; HEK293T ELG1-luciferase reporter, luminescence, 16 h; DNA damage induced by 5-fluorouridine; further: on the % scale 0 is the no-effect control and ±100 the full control effect; nearly all actives have a fitted effect of over 55% in size
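Cells (2,000 per well) received 5-fluorouridine plus test compound or DMSO and were incubated 16 hr at 37 °C, 5% CO2. Luciferase activity was read by luminescence 30 min after ONE-Glo addition; signal suppression marked inhibition of damage-induced ELG1 function.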
ELG1 genotoxic: genotoxicity induction in ELG1-luciferase HEK293T cells; HEK293T ELG1-luciferase reporter, luminescence, 16 h; Potency, µM (top dose mostly 46 µM), for the others: at the highest dose activity change, positive = activation, hits mostly activators; 330,000 compounds, 1.3% hits; AID 504466; further: % of control where 0% means no effect; nearly all actives have a fitted effect of over 60% in size
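16 hr compound incubation (37 °C, 5% CO2) of HEK293T cells carrying luciferase-tagged ELG1; luciferase then measured by ONE-Glo luminescence after 30 min at RT.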
An asterisk follows results filed as active; ? = inconclusive; nt = no result given. Most compounds without a hit are left out; they make up all but 7.1% or so of the library. The call rests on the fitted dose curve; in most records, active means well fitted curve in the direction sought with a large enough effect; inconclusive means small, poorly fitted or top-dose-only effect, or another doubt; inactive means no such curve, though single readings can be large; an effect the other way counts as inactive or inconclusive. Potency means the concentration at half of the fitted maximal effect.

SMILES	SW480 rereplic	p53 reactivator	AT treatment	MCF10A rereplic	ELG1 repair inh	ELG1 genotoxic
CCN(CC)c1ccc(/C=N/NC(=O)c2ccco2)cc1	5.8µM*	?	-5%	4.1µM*	?	5.8µM*
Cc1ccccc1S(=O)(=O)N1C[C@H]2CON(C)[C@H]2C[C@H]1c1cccc(N2CCOCC2)c1	-4%	nt	nt	-8%	nt	nt
O=C(C1=C[C@@H](c2ccc(Br)cc2)C[C@@H](OCc2ccc(CO)cc2)O1)N1CCN(Cc2ccccc2)CC1	28%	2%	-2%	?	23µM*	-15%
O=C(CSc1nc2ncccc2[nH]1)Nc1ccccc1-c1ccccc1	-9%	-3%	16%	3%	-20%	-4%
O=[N+]([O-])c1cc(CN2CCOCC2)c2cccnc2c1O	?	-1%	2%	11%	-11%	-4%
COc1ccc(S(=O)(=O)N(C)C[C@H]2Oc3ccc(NS(=O)(=O)c4cccs4)cc3C(=O)N([C@H](C)CO)C[C@@H]2C)cc1	?	nt	nt	3.3µM*	nt	nt
CN(C)CCNc1ncnc2c1sc1nc(N3CCCC3)c3c(c12)CC(C)(C)OC3	?	-5%	4%	?	?	13%
COc1ccc(/C=N/Nc2cc(C)nc(-n3nc(C)cc3C)n2)cc1	?	28%	6%	?	8.2µM*	-10%
CCOC(=O)c1cnc2ccc(OC)cc2c1NCCc1ccc(OC)c(OC)c1	-1%	3%	9%	8%	21µM*	-7%
Cn1c(SCc2ccccc2)nnc1-c1c[nH]c2ccccc12	-2%	7%	1%	14%	?	15µM*
Cn1ccnc1SCc1cn2ccccc2n1	-3%	?	8%	-6%	?	?
Cc1ccc(OCCNc2ccc(S(=O)(=O)N3CCCC3)cn2)cc1	21µM*	-3%	-1%	58%	-3%	2%
Cc1cccc(C)c1OCC(=O)N=Nc1c(O)[nH]c2ccc(Br)cc12	?	-4%	2%	21µM*	?	-7%
CCS(=O)(=O)c1ncc(Cl)c(C(=O)Nc2ccccc2OC)n1	2.9µM*	11%	-7%	2.3µM*	-7%	?
COc1ccc(-c2ccn(-c3cccc(F)n3)n2)cc1	?	?	6%	?	?	?
Cc1ccc(N(C)S(=O)(=O)c2cccc(C(=O)N(C)Cc3cnn(-c4ccccc4)c3)c2)cc1	?	-3%	1%	21µM*	16µM*	-8%
COc1ccc(-n2nc3cc(N)c(Br)cc3n2)cc1	-40%	nt	14%	15%	?	18µM*
COc1cc(NC(=O)CCCC(=O)OCC(F)(F)C(F)F)nc(OC)n1	?	3%	20%	23µM*	?	2%
CCC(=O)Nc1c(-c2ccc3ccccc3c2)nc2ccccn12	42%	6%	15%	-2%	?	11%
Cc1ccc(OCc2cc(C(=O)N(C)CCc3ccccn3)no2)cn1	?	0%	4%	-2%	2%	-3%
O=C(O)CSc1cc(C(=O)c2ccccc2O)cn2c(=O)c3c(-c4ccccc4)csc3nc12	?	3%	-13%	5.2µM*	-15%	0%
Cc1cc(C2=NNC(=NC3CC3)SC2)c(C)n1Cc1ccco1	nt	-14%	-8%	6.5µM*	?	18%
CCOc1ccccc1NC(=O)c1cc(SC)ccc1Cl	18µM*	4%	12%	?	-8%	-7%
CN(C)/C=C/C(=O)c1ccccc1	-19%	8%	17%	-1%	18%	0%
CCCc1cc(C(=O)N/N=C/c2ccc(CC)s2)c2ccccc2n1	21µM*	1%	4%	7.3µM*	?	-6%
SMILES	SW480 rereplic	p53 reactivator	AT treatment	MCF10A rereplic	ELG1 repair inh	ELG1 genotoxic
CCOc1ccc(OCC(=O)OC(C)C(=O)NC2CCCC2)cc1 (configuration not stated)	?	0%	-4%	-6%	12%	1%
Cc1ccc(NC(=O)c2cccc(NC(=O)/C=C/c3ccco3)c2)cc1C	4%	?	-6%	?	?	0%
Nc1nc2c(ncn2-c2ccccc2)c(=O)[nH]1	-1%	nt	nt	0%	nt	nt
CC1Sc2ccc(S(=O)(=O)CCC(=O)NC3CCCCC3C)cc2NC1=O (configuration not stated)	-6%	0%	4%	0%	0%	-6%
O=C1/C(=C/c2ccncc2)CCc2ccccc21	21µM*	?	-4%	?	-7%	4%
CCOC(=O)Nc1ccc2c(c1)N(C(=O)CN(CC)CC)c1ccccc1CC2	?	2%	1%	-3%	0%	0%
COc1ccccc1N(C)S(=O)(=O)c1ccc(C(=O)Nc2ccc3nc(C)sc3c2)cc1	nt	22%	9%	?	26µM*	-13%
CCN1CCN(C(=O)C(C)Sc2nnc3nc(C)cc(C)n23)CC1 (configuration not stated)	1%	-2%	1%	-4%	22%	-1%
O=[N+]([O-])c1ccc(CSc2nc3ccccc3o2)cc1	5%	?	15%	1%	?	?
O=C1OC=NC1=Cc1ccccc1	-4%	nt	nt	-3%	nt	nt
CCC(C)(C)c1ccc(OCCCC[n+]2cccc(C)c2C)c(C(C)(C)CC)c1	16%	-11%	10%	30%	2.6µM*	-8%
Cc1ccc(C(=O)Nc2ccccc2N2CCCCC2)cc1S(=O)(=O)N1CCOCC1	-24%	nt	nt	17%	nt	nt
Cn1c(OCc2cccnc2)nc2c1c(=O)n(Cc1ccc(Br)cc1)c(=O)n2C	-2%	-5%	8%	16%	16µM*	-14%
Cc1cc(OCc2cc(C(=O)N3CCN(CC4CC4)CC3)no2)cc(C)c1Cl	?	-1%	-5%	16%	11%	4%
C/C(=N\NC(=O)CC#N)c1cc2ccc(O)cc2oc1=O	21µM*	-7%	1%	9.2µM*	2%	0%
COc1cc2nc(CN(C)Cc3nc4ccccc4c(=O)[nH]3)[nH]c(=O)c2cc1OC	16µM*	1%	1%	?	?	-9%
